Assay results taken from PubChem BioAssay (Tox21).
Several values for one entry are separate records, joined by “and”; a condition that tells them apart may be missing. Identical values can stand only once. Inconclusive results are not listed. Activity calls are given as the source filed them. Unless noted, calls come from the whole dose curve; as a rule, active = well fitted curve in the direction sought with a large enough effect in the repeat runs; inconclusive = weak or mixed curves; inactive = no such curve, though single readings can be large; an effect the other way counts as inactive or inconclusive.

What was measured:
[1] = qHTS assay to identify small molecule antagonists of the sonic hedgehog signaling (Shh) pathway (AID 1259369; calls by dose curve; note: nearly all actives have a fitted effect of over 45% in size; note: potency is the fitted concentration of half-maximal effect); details: NIH/3T3 Gli1-Luc reporter, Shh antagonist, luminescence 24 h; series mostly up to 42.5 µM
Method in brief: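 Antagonist mode: compound added to 3T3 Gli1-Luc cells followed by conditioned-medium stimulation, 24 h at 37 C, 5% CO2. Inhibition taken as loss of Gli1-driven luciferase luminescence.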

[2] = molecular target: Estrogen receptor beta (Homo sapiens) (UniProt Q92731); assay: qHTS assay to identify small molecule agonists of the estrogen receptor beta (ER-beta) signaling pathway (AID 1259377; active = well fitted activation curve with a large enough effect in the signal ratio in the repeat runs, not every such curve was filed as active; the % refers to the signal ratio); details: ER-beta-UAS-bla HEK293T, beta-lactamase FRET ratio, 16 h; series mostly up to 42.5 µM
Method in brief: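 Measured by fluorescence intensity from a B/G FRET beta-lactamase substrate (2 h, room temperature) in ER-beta-UAS-bla HEK293T cells treated with DMSO-dissolved compounds for 16 hr at 37C and 5% CO2.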

[3] = molecular target: Estrogen receptor beta (Homo sapiens) (UniProt Q92731); assay: qHTS assay to identify small molecule antagonists of the estrogen receptor beta (ER-beta) signaling pathway (AID 1259378; active = well fitted inhibition curve with a large enough effect in the signal ratio in the repeat runs, not every such curve was filed as active; the % refers to the signal ratio); details: ER-beta-UAS-bla HEK293T, beta-lactamase FRET ratio, 16 h; series mostly up to 92.4 µM
Method in brief: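 ER-beta-UAS-bla HEK293T (GripTite) cells in 2% charcoal-stripped FBS medium were preincubated 6 hr at 37C, dosed with compound, then stimulated with 1 nM E2 (final) for 16 hr; beta-lactamase reporter read by B/G FRET fluorescence after 2 hr substrate loading.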

[4] = qHTS assay to identify small molecule agonists of the androgen receptor (AR) signaling pathway in the presence of an antagonist - cell viability counter screen (AID 1259379); details: MDA-kb2 viability, CellTiter-Fluor, 16 h; series mostly up to 92.4 µM;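 note: MDA-kb2 human breast cancer cells carrying an MMTV luciferase reporter; nearly all actives have a fitted effect of over 25% in size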
Method in brief: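 Cytotoxicity counter-screen run in the same wells as the nilutamide-challenged (3.0 µM final) AR agonist assay in MDA-kb2 cells. Compounds tested at 15 concentrations for 16 h, 37 °C without CO2; CellTiter-Fluor fluorescence read.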

[5] = qHTS assay to identify small molecule agonists of the estrogen receptor beta (ER-beta) signaling pathway - cell viability counter screen (AID 1259380); details: ER-beta-bla HEK293T viability, CellTiter-Glo luminescence, 16 h; series mostly up to 92.4 µM; note: nearly all actives have a fitted effect of over 30% in size
Method in brief: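 Cell viability counter screen: CellTiter-Glo luminescence (30 min, room temperature) measured in the same wells as the beta-lactamase readout, after 16 hr compound exposure at 37C of ER-beta-bla HEK293T cells in 2% charcoal-stripped FBS medium.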

[6] = molecular target: Androgen receptor (Homo sapiens) (UniProt P10275); assay: qHTS assay to identify small molecule agonists of the androgen receptor (AR) signaling pathway in the presence of an antagonist (AID 1259381; calls by dose curve; note: nearly all actives have a fitted effect of over 15% in size); details: MDA-kb2 MMTV-luciferase, AR agonist + nilutamide, 16 h; series mostly up to 42.5 µM
Method in brief: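 Agonist-mode confirmation run against 3.0 uM final nilutamide: compounds titrated at 15 concentrations onto MDA-kb2 MMTV-luciferase reporter cells. Luminescence measured with ONE-Glo following 16 hr incubation, 37C, 0% CO2.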

[7] = qHTS assay to identify small molecule antagonists of the estrogen receptor beta (ER-beta) signaling pathway - cell viability counter screen (AID 1259382); details: ER-beta-UAS-bla HEK293T viability, CellTiter-Glo luminescence, 16 h; series mostly up to 92.4 µM; note: nearly all actives have a fitted effect of over 55% in size
Method in brief: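 Cytotoxicity was measured in the same wells by CellTiter-Glo luminescence after 30 min at room temperature. Cells were ER-beta-bla HEK293T in charcoal-stripped serum, given compound together with 1 nM E2 and incubated 16 h at 37C.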

[8] = molecular target: Estrogen receptor (Homo sapiens) (UniProt P03372); assay: qHTS assay to identify small molecule agonists of the estrogen receptor alpha (ER-alpha) signaling pathway in the presence of an antagonist (AID 1259383; calls by dose curve; note: top concentration of the series differs between compounds; nearly all actives have a fitted effect of over 15% in size); details: VM7Luc4E2 cells, ERE-luciferase, +ICI-182,780, 22 h; series mostly up to 92.4 µM
Method in brief: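 Agonist-mode confirmation run in the presence of 10.0nM (final) ICI-182,780 antagonist. The reporter was ERE-driven luciferase in VM7Luc4E2 cells, grown in charcoal-stripped serum. Cells were exposed to 15-concentration compound series for 22hr, then ONE-Glo luminescence was read.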

[9] = qHTS assay to identify small molecule agonists or antagonists of the thyroid stimulating hormone receptor (TSHR) signaling pathway - wild type cell line counter screen (AID 1259384; calls by dose curve); details: HEK293 wild type, cAMP HTRF counter-screen, stronger effect = higher value; series mostly up to 92.4 µM
Method in brief: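 Wild-type HEK293 cells were plated 18 h at 37 C/5% CO2, pin-dosed with compound plus Ro20-1724 medium, held 30 min at room temperature, then given cAMP-d2 and anti-cAMP-cryptate; fluorescence was read after 1 h. Fifteen concentrations, triplicate.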

[10] = molecular target: Thyrotropin receptor (Homo sapiens) (UniProt P16473); assay: qHTS assay to identify small molecule antagonists of the thyroid stimulating hormone receptor (TSHR) signaling pathway (AID 1259385; calls by dose curve; note: nearly all actives have a fitted effect of over 20% in size; note: potency is the fitted concentration of half-maximal effect); details: TSHR-HEK293 cAMP HTRF, TSH-stimulated antagonist mode; series mostly up to 92.4 µM
Method in brief: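 TSHR-HEK293 cells were plated and held 18 h at 37C/5% CO2, then given compound plus Ro20-1724 and stimulated with TSH at 1.5 ng/mL final. After 30 min at room temperature, cAMP was detected with cAMP-d2/anti-cAMP-cryptate (1 h) by fluorescence.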

[11] = qHTS assay to identify small molecule agonists of the estrogen receptor alpha (ER-alpha) signaling pathway in the presence of an antagonist - cell viability counter screen (AID 1259386); details: VM7Luc4E2 viability, CellTiter-Fluor fluorescence, 22 h; series mostly up to 92.4 µM; note: nearly all actives have a fitted effect of over 30% in size
Method in brief: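 Compounds tested at 15 concentrations for 22 h at 37C alongside 10.0nM (final) ICI-182,780 antagonist, in VM7Luc4E2 cells grown in phenol red-free, charcoal-stripped medium. Viability read by CellTiter-Fluor fluorescence after 1 h reagent incubation.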

[12] = molecular target: Progesterone receptor (Homo sapiens) (UniProt P06401); assay: qHTS assay to identify small molecule agonists of the progesterone receptor (PR) signaling pathway (AID 1346784; calls by dose curve; note: nearly all actives have a fitted effect of over 30% in size); details: PR-UAS-bla HEK293T, beta-lactamase FRET ratio, 16 h; series mostly up to 92.4 µM
Method in brief: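 The screen uses PR-UAS-bla HEK 293T cells in charcoal-stripped serum (2%). Compounds are applied for 16 hr at 37C after a 6 hr pre-incubation, and reporter activity is detected with a FRET beta-lactamase substrate after 2 hr at room temperature.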

[13] = molecular target: Progesterone receptor (Homo sapiens) (UniProt P06401); assay: qHTS assay to identify small molecule antagonists of the progesterone receptor (PR) signaling pathway (AID 1346795; active = well fitted inhibition curve with a large enough effect in the signal ratio in the repeat runs, not every such curve was filed as active; the % refers to the signal ratio); details: PR-UAS-bla HEK293T, beta-lactamase FRET ratio, 16 h; series mostly up to 42.5 µM
Method in brief: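 After 6 hr plating at 37C in 2% stripped-serum medium, PR-UAS-bla HEK293T cells got compounds, then 1 nM R5020. Sixteen hours later, LiveBLAzer substrate was applied for 2 hr at room temperature and fluorescence was recorded.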

[14] = qHTS assay to identify small molecule antagonists of the TGF-beta/Smad signaling pathway - cell viability counter screen (AID 1346824); details: SBE-bla HEK293T viability, CellTiter-Glo luminescence; series mostly up to 76.8 µM; note: nearly all actives have a fitted effect of over 50% in size
Method in brief: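 SBE-bla HEK 293T cells were plated overnight at 37 C, then given compounds in DMSO plus TGF-beta1 (added as 0.25 ng/mL solution) for 5 hr. After the bla read, CellTiter-Glo was added to the same wells and luminescence read after 30 min at room temperature.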

[15] = qHTS assay to identify small molecule agonists of the TGF-beta/Smad signaling pathway - cell viability counter screen (AID 1346829); details: SBE-bla HEK293T viability, CellTiter-Glo luminescence, 5 h; series mostly up to 76.8 µM; note: top concentration of the series differs between compounds; nearly all actives have a fitted effect of over 45% in size
Method in brief: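 Compound-treated SBE-bla HEK 293T cells (5 hr, 37 C) were assessed for viability with CellTiter-Glo in parallel with the reporter read.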

[16] = qHTS assay to identify small molecule agonists of the TGF-beta/Smad signaling pathway (AID 1346859; active = well fitted activation curve with a large enough effect in the signal ratio in the repeat runs, not every such curve was filed as active; the % refers to the signal ratio); details: SBE-bla HEK293T, TGF-beta/Smad beta-lactamase reporter, 5 h; series mostly up to 76.8 µM
Method in brief: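 Dual-wavelength fluorescence (460/530 nm emission) quantified beta-lactamase expression under the Smad binding element in HEK 293T cells following 5 hr compound treatment at 37 C.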

[17] = qHTS assay to identify small molecule agonists of the progesterone receptor (PR) signaling pathway - cell viability counter screen (AID 1346799; calls by dose curve; note: nearly all actives have a fitted effect of over 45% in size); details: PR-UAS-bla HEK293T viability, CellTiter-Glo luminescence, 16 h; series mostly up to 92.4 µM
Method in brief: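 Viability was scored by ATP luminescence (CellTiter-Glo, 30 min, room temperature) in the same wells used for the reporter readout, after 16 hr compound exposure of PR-UAS-bla HEK293T cells.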

[18] = qHTS assay to identify small molecule antagonists of the progesterone receptor (PR) signaling pathway - cell viability counter screen (AID 1346798); details: PR-UAS-bla HEK293T viability, CellTiter-Glo luminescence, 16 h; series mostly up to 42.5 µM; note: nearly all actives have a fitted effect of over 50% in size
Method in brief: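 Viability was determined by ATP-based luminescence (CellTiter-Glo) in PR-UAS-bla HEK293T cells cultured in 2% charcoal-stripped serum and incubated 16 hr with compounds under R5020 stimulation.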

[19] = molecular target: Thyrotropin-releasing hormone receptor (Homo sapiens) (UniProt P34981); assay: qHTS assay to identify small molecule antagonists of the thyrotropin-releasing hormone receptor (TRHR) signaling pathway (AID 1346877; active = well fitted inhibition curve with a large enough effect in the repeat runs, not every such curve was filed as active); details: TRHR-HEK293, TRH-induced calcium fluorescence, antagonist mode; series mostly up to 51.3 µM
Method in brief: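 Antagonist mode: after a 5 min room-temperature compound exposure, cells were stimulated with 1 nM (final) TRH. Dye-loaded TRHR-HEK293 cells were used, and calcium-dependent fluorescence was followed for 3 min, with 15-point titrations run in triplicate.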

[20] = molecular target: Thyrotropin-releasing hormone receptor (Homo sapiens) (UniProt P34981); assay: qHTS assay to identify small molecule agonists of the thyrotropin-releasing hormone receptor (TRHR) signaling pathway (AID 1346891; calls by dose curve;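 note: HEK293 cells expressing TRHR with calcium dye readout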); details: TRHR-HEK293 calcium fluorescence, agonist mode; series mostly up to 57.6 µM
Method in brief: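 Kinetic fluorescence (3 min, 1 s intervals) reported intracellular calcium after compound transfer onto TRHR-Hek293 cells pre-loaded with dye for 2 h at 37 °C.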

Measured: Potency

Chain of Thyrotropin receptor (Homo sapiens) (P16473 whole entry, looked up): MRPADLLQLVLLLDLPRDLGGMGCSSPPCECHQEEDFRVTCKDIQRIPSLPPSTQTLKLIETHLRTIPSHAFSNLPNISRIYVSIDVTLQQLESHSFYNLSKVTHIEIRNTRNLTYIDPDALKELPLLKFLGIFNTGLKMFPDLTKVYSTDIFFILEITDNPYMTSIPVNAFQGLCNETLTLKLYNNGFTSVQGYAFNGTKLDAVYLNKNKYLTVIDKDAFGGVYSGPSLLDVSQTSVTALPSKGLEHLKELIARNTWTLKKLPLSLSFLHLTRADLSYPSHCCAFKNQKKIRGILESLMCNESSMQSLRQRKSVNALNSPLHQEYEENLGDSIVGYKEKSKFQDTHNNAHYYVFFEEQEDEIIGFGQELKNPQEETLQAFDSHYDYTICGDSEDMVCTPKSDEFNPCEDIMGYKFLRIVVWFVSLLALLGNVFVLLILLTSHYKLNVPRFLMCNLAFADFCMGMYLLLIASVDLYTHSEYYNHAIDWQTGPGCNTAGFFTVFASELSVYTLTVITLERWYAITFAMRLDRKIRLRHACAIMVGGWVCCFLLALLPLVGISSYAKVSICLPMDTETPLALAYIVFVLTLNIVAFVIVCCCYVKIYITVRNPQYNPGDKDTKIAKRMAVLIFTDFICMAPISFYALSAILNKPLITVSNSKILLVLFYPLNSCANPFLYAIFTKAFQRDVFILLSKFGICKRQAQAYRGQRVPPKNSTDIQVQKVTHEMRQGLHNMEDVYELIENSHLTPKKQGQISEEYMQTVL
Chain of Estrogen receptor (Homo sapiens) (P03372 whole entry, looked up): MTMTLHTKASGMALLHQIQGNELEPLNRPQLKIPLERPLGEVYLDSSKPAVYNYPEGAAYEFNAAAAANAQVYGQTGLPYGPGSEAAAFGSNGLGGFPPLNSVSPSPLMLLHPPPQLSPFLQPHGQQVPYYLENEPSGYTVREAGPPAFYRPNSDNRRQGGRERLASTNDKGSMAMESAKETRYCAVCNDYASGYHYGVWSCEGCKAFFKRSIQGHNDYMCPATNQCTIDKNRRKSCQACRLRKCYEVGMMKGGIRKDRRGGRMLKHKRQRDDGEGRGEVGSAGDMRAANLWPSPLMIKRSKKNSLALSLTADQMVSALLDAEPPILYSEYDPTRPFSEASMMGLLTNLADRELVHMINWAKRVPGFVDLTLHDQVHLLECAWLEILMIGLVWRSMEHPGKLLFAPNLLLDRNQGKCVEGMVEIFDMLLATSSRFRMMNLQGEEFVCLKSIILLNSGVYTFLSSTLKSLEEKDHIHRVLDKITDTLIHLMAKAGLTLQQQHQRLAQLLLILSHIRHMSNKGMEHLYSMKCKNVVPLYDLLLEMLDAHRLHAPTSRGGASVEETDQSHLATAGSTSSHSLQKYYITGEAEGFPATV
Chain of Estrogen receptor beta (Homo sapiens) (Q92731 whole entry, looked up): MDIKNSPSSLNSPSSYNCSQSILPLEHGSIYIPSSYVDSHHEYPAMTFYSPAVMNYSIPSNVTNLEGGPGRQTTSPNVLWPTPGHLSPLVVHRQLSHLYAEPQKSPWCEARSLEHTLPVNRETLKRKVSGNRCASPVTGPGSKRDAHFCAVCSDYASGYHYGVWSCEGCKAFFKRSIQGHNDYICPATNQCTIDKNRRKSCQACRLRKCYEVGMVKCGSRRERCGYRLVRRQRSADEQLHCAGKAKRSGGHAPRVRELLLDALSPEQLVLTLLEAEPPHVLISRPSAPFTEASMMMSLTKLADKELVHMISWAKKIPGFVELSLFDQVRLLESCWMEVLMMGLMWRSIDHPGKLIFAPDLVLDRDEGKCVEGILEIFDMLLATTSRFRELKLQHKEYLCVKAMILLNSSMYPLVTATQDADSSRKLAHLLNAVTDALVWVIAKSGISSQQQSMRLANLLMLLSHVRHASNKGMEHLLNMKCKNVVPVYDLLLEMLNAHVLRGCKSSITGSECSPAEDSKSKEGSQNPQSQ
Chain of Androgen receptor (Homo sapiens) (P10275 whole entry, looked up): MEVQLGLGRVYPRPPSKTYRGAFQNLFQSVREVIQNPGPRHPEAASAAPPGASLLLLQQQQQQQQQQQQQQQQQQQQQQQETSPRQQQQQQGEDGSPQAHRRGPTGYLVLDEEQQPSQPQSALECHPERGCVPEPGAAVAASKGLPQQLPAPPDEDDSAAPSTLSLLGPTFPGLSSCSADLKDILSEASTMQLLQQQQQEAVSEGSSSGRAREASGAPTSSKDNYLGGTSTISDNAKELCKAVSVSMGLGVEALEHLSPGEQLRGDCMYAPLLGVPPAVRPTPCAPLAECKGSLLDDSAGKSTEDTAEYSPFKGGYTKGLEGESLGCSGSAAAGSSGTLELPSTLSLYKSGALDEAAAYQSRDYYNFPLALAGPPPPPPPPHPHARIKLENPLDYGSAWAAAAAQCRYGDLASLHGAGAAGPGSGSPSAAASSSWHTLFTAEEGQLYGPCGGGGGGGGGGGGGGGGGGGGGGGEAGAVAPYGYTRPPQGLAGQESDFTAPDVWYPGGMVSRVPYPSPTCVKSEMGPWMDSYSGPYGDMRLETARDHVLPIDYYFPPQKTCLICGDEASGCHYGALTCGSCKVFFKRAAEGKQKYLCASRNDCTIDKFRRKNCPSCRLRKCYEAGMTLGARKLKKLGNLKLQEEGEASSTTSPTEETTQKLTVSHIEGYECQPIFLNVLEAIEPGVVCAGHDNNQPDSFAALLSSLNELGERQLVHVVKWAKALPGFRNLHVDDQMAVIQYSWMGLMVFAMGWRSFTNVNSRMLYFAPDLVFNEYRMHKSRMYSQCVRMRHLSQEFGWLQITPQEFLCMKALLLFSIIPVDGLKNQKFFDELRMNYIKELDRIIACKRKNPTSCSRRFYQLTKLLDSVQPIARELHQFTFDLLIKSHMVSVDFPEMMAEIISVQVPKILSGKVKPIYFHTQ
Chain of Thyrotropin-releasing hormone receptor (Homo sapiens) (P34981 whole entry, looked up): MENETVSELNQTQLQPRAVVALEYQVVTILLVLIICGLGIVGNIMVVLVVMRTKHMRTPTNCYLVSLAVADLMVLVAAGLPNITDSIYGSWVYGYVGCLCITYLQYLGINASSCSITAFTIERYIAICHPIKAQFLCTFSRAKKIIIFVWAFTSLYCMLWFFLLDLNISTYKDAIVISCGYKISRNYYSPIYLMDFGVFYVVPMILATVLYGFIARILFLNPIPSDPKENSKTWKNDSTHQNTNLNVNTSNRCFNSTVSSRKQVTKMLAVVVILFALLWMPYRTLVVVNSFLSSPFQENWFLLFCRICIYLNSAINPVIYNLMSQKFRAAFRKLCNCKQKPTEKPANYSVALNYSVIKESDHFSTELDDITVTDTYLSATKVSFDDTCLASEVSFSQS
Chain of Progesterone receptor (Homo sapiens) (P06401 whole entry, looked up): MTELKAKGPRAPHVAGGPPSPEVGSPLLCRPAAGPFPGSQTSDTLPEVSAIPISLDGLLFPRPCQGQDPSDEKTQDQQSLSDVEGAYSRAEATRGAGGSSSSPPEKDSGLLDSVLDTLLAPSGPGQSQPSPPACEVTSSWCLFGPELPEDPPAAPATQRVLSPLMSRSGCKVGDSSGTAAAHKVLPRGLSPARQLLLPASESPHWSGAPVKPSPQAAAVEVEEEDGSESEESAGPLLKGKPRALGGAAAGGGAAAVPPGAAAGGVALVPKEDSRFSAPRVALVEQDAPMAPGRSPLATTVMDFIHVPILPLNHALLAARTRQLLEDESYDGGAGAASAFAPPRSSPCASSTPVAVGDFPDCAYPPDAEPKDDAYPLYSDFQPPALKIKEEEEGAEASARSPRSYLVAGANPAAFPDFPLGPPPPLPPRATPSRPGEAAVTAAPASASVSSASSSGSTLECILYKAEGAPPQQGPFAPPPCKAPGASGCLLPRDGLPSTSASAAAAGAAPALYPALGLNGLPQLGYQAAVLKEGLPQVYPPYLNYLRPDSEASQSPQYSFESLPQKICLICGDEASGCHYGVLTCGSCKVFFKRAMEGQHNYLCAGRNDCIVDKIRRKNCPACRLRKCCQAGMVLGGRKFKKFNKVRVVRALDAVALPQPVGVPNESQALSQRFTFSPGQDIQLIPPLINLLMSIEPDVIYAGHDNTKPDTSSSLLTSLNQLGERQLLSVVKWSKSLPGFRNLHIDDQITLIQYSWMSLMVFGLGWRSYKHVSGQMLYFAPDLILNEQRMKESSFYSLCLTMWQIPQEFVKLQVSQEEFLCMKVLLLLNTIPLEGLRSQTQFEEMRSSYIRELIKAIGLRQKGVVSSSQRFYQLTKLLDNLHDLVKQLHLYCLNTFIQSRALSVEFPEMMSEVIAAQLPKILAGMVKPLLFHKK

FC1(F)C(F)(F)C(F)(F)C2(F)C(F)(F)C(F)(F)C(F)(F)C(F)(F)C2(F)C1(F)F (stereo not given)
not listed: [17] | [18] | [19] | [20]
inactive: all other assays above

CC(C)(CC(=O)O)C(=O)O
not listed: [18] | [19] | [20]
inactive: all other assays above

CC(=O)CC(C)C
not listed: [8] | [19] | [20]
inactive: all other assays above

CCCCOCCOCCOCc1cc2c(cc1CCC)OCO2
active: [1] 1.39 µM and 2.66 µM | [10] 23.7 µM
not listed: [8] | [13] | [15]
inactive: all other assays above

CC(NC(CCc1ccccc1)C(=O)O)C(=O)N1C(=O)N(C)CC1C(=O)O (stereo not given)
not listed: [8]
inactive: all other assays above

NS(=O)(=O)c1cc2c(cc1Cl)NC(C1CC3C=CC1C3)NS2(=O)=O (stereo not given)
not listed: [9] | [10]
inactive: all other assays above

CCO/C([O-])=N/c1c[n+](N2CCOCC2)no1
not listed: [6]
inactive: all other assays above

Nc1c[n+](N2CCOCC2)no1
not listed: [6]
inactive: all other assays above

Cc1ccc(Cl)cc1Cl
not listed: [6]
inactive: all other assays above

Cc1ccc(C#N)cc1
not listed: [6] | [15]
inactive: all other assays above

CC(C)(O)C(=O)c1ccccc1
not listed: [17]
inactive: all other assays above

c1cnc(N2CCN(Cc3ccc4c(c3)OCO4)CC2)nc1
not listed: [6]
inactive: all other assays above

CCOC(=O)C(=O)OCC
not listed: [6] | [19] | [20]
inactive: all other assays above

Nc1nc2c(ncn2COC(CO)CO)c(=O)[nH]1
not listed: [6]
inactive: all other assays above

CC(C)OC(=O)c1ccccc1
not listed: [6] | [19] | [20]
inactive: all other assays above
